Compounds with a hit are over-represented: about 4.8% of the library has one in this group of screens.
DAX1 inh-1 = NR0B1 (DAX1) inhibition; P51843; HEK293 Gal4-DAX1 luciferase reporter, luminescence; inhibition, % at 6.75 µM; 340,000 tested, 0.99% active; AID 504766;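 active means inhibition above the mean over all tested compounds plus 3 SD, cut at about 4.2% in these data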;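 further: inhibition shows as a rise in luminescence from relieved DAX1 repression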
Target sequence (P51843 207-470 limits assumed): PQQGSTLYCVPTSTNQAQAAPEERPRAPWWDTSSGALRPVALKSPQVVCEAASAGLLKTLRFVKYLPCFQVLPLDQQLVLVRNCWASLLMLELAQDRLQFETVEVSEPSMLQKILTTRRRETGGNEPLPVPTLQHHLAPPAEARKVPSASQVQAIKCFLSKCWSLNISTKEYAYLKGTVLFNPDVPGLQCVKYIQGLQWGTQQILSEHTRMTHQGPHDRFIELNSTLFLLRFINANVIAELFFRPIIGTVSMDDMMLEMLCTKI
ssDAF12 agonist = activates DAF-12 receptor from parasite S. stercoralis. AID 652126. HEK293 ssDAF-12/GRIP1 lit1-tk-luc reporter, luminescence; % of 3 µM dafachronic acid response. 370,000 tested, 1% active. activation, % at 6.8 µM;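 active means activation above the mean over all tested compounds plus 3 SD, cut at about 0.9% in these data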
DAX1 inh-2 = DAX1 (NR0B1) inhibition, primary screen; 370,000 tested, 1.1% active; AID 652010; HEK293T StAR-luciferase reporter, SF-1/DAX-1 repression relief; inhibition, % at 6.8 µM;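 active means inhibition above the mean over all tested compounds plus 3 SD, cut at about 3.6% in these data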;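 further: higher inhibition means more luminescence from relief of DAX-1 repression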
SMARCA2 act = SMARCA2 function activation, primary screen; MG213 cells, MMTV-luciferase reporter, dexamethasone, overnight; AID 652017; activation, % at 9.1 µM; 370,000 tested, 1% active; in the data active means activation above about 7.8%
hgDAF-12 ag = hgDAF-12 agonism, primary luciferase screen. HEK293 GAL4-hgDAF12 UAS-luciferase reporter, agonist luminescence; normalized to butyrate control. activation, % at 6.8 µM. AID 687014. 370,000 tested, 1.8% active;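 active means activation above a cutoff set at the mean of all screened compounds plus 3 SD, cut at about 10% in these data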
hcDAF-12 act = activators of H. contortus DAF-12 nuclear receptor | 370,000 tested, 1.4% active | AID 652067 | HEK293 hcDAF-12 lit1-tk-luc reporter, luminescence; 0% DMSO, 100% Δ7-dafachronic acid | activation, % at 6.8 µM;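 active means activation above the mean of all tested compounds plus 3 SD, cut at about 5.5% in these data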
LXR ag = LXR-beta agonism as hcDAF-12 counter-screen. shares compounds with hcDAF-12 act. HEK293 Gal4-LXR tk-luc reporter, luminescence, 24 h; normalized: DMSO 0%, positive control 100%. 3,400 tested, under 10 active. activation, % at 6.8 µM;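 active means mean percent activation of the reporter above a cutoff set as the average over tested compounds plus their standard deviation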
hcDAF12 conf = hcDAF-12 agonism, confirmation assay; HEK293 hcDAF-12 lit1-tk-luc reporter, luminescence; % of Δ7-dafachronic acid response; activation, % at 6.8 µM; 3,400 tested, 61% active; shares compounds with hcDAF-12 act;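 active means mean activation across triplicate tests above the threshold derived from the earlier primary screen, cut at about 5.5% in these data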
hgDAF12 conf = hgDAF-12 agonism, confirmation assay | shares compounds with hgDAF-12 ag | HEK293 GAL4-hgDAF12 luciferase reporter, agonist mode; percent of butyrate response | activation, % at 6.8 µM | 3,300 tested, 80% active | AID 743050;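 active means mean activation over triplicate wells above the hit cutoff derived from the earlier primary screen, cut at about 11% in these data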
LXR ag 2 = counter-screen for DAF-12 agonists: agonists of human LXR-beta | HEK293 Gal4-LXR luciferase reporter, 24 h | shares compounds with hgDAF-12 ag | 3,300 tested, under 10 active | activation, % at 6.8 µM | AID 743051;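 active means mean activation of the triplicate above a set limit carried over from the primary screen, none filed active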
A number is an active result; . = inactive; / = no result shown; ! = repeats disagree.

SMILES	DAX1 inh-1	ssDAF12 agonist	DAX1 inh-2	SMARCA2 act	hgDAF-12 ag	hcDAF-12 act	LXR ag	hcDAF12 conf	hgDAF12 conf	LXR ag 2
CC(C)[C@H](NS(=O)(=O)c1ccc(F)cc1F)C(=O)N1CCC[C@H]1C(=O)NCCc1ccccc1Cl	/	.	.	.	.	.	/	/	/	/
CCCC(=O)Nc1ccccc1NC(=O)c1ccc(OCC)cc1	.	.	.	.	.	.	/	/	/	/
O=c1c2ccccc2cnn1-c1ccc2ccccc2c1	.	1.4	.	.	18	13	.	6.6	17	.
CC(=O)NC1CCCCN(Cc2cccc(F)c2)C1=O (stereo unspecified)	/	.	.	.	.	.	/	/	/	/
Cc1nn(-c2ccc3ccccc3c2)c(=O)c2ccccc12	.	1.7	.	.	16	12	.	8.5	15	.
COc1ccc(CCN2C(=O)c3ccccc3C2c2nnnn2C(C)C)cc1OC (stereo unspecified)	/	.	.	.	.	.	/	/	/	/
COc1ccc2cc(-c3nc4ccccc4n3C)c(=O)oc2c1	.	.	4.1	.	16.1	6.8	.	.	11.3	.
Cc1nc(NC(=O)c2cc3ccccc3o2)sc1C	.	.	.	.	13.6	10.4	.	8.1	16.9	.
O/N=C/c1ccc(OCc2ccccc2F)c(Cl)c1	.	.	.	.	19	6.7	.	.	17	.
Brc1ccc(-n2cnc(-c3ccccc3)c2)cc1	5.4	.	.	.	20	7.2	.	.	20	.
C/C(=N\Nc1nncc2ccccc12)c1ccc(O)cc1	.	.	.	.	16	7.0	.	.	.	.
Cc1cccc(-n2ncc3c(N4CCC(C)CC4)ncnc32)c1	.	.	7.6	.	24.2	6.6	.	6.2	12.8	.
CC(COc1ccc(C#N)c(F)c1)CN1CCC(C(O)(c2ccccc2)c2ccccc2)CC1 (stereo unspecified)	/	.	.	.	.	.	/	/	/	/
CC(=O)N1CCN(c2ccc(N3CCN(Cc4ccccc4)[C@H](C)C3)c(C)c2)[C@@H](C)C1	/	.	.	.	.	.	/	/	/	/
CCOc1ccc(C(=O)Nc2ccccc2C(=O)O)cc1	.	1.1	.	.	18	8.2	.	8.3	15	.
COC1=C/C(=C/c2c(O)c(C#N)c3ccccn23)C=CC1=O	.	0.9	.	.	13.6	11.2	.	.	11.2	.
COc1ccc2nc(NC(=O)CCNC(=O)c3ccco3)sc2c1	.	.	.	.	.	.	/	/	/	/
O=[N+]([O-])c1cccnc1N/N=C/c1ccccc1O	.	.	3.8	.	15.5	9.2	.	.	.	.
O=C(O)c1cc(N/N=C/c2ccc(-c3ccccc3)cc2)ccc1Cl	.	1.3	.	.	23.6	10.6	.	11.6	25.1	.
COC(=O)[C@@H]1N=C(c2ccc(OC)cc2)O[C@]12C(=O)N(Cc1cn(-c3ccccc3)nn1)c1cccc(Cl)c12	/	.	.	.	.	.	/	/	/	/
COC(=O)[C@]12C[C@H](CC(=O)NCCCN3CCCC3=O)C(=O)N(CCc3ccc(OC)c(OC)c3)C1=C[C@H](C(C)(C)C)O[C@@H]2C	/	.	.	.	.	.	/	/	/	/
Cc1ccc(S(=O)(=O)N2C=C(c3ccccc3)c3ccccc3-c3ccccc32)cc1	/	.	/	/	.	.	/	/	/	/
COc1ccccc1N1CCN(c2ccc(-c3ccccc3)nn2)CC1	.	1.3	.	.	18	7.1	.	.	.	.
CC(C)n1cnc2cc(NCc3nc4ccccc4n3C)ccc21	.	.	.	.	14	6.7	.	6.1	11	.
CN1CCSc2ccc(C(=O)Nc3cccc(F)c3)cc21	7.4	2.0	3.8	.	23.8	10.9	.	8.3	24.5	.

High-throughput results as filed in PubChem BioAssay.
